PubChem BioAssay (NCATS)
Inconclusive results are not listed. Where a call stands in place of a potency, no number is given. Activity calls are given as the source filed them. The call rests on the fitted dose curve; in most records, active means well fitted inhibition curve with a large enough effect; inconclusive means small, poorly fitted or top-dose-only effect; inactive means flat fitted curve, though single readings scatter.

Assays:
NIH3T3 [1] = test: Cytotoxic Profiling of Annotated Libraries Using Quantitative High-Throughput Screening (AID 1296008); conditions: Five cell lines viability, CellTiter-Glo ATP luminescence, 48-72 h; max response: hits give low values
How it was run: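 Cytotoxicity was measured as CellTiter-Glo ATP luminescence, read after 10 min at room temperature. Compound treatment of the cells lasted 48 or 72 hr at 37 degrees Celsius in a qHTS format.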

NIH3T3 [2] = test: qHTS assay to identify novel small-molecules to repurpose for Merkel cell carcinoma treatment (AID 1296009); conditions: MCC and control cell lines, CellTiter-Glo viability, 72 h; at 44.8 µM (top of the series) unless noted
How it was run: (§1)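 Cell viability, measured as CellTiter-Glo luminescence, was normalized between DMSO and no-cell wells. The cells had been exposed to 8- or 11-point compound dilutions for 72 hr at 37 degree celsius.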

HACAT = test: as above; conditions: MCC and control cell lines, CellTiter-Glo viability, 72 h; series mostly up to 44.8 µM
How it was run: as §1

HEK293T = test: as above; conditions: MCC and control cell lines, CellTiter-Glo viability, 72 h; at 44.8 µM (top of the series) unless noted
How it was run: as §1

MCC-26 = test: as above; conditions: MCC and control cell lines, CellTiter-Glo viability, 72 h; series mostly up to 46 µM
How it was run: as §1
Further: nearly all actives have a fitted effect of over 60% in size.

`O=C(OC1C=C(CO)C2C(OC3OC(CO)C(O)C(O)C3O)OC=CC12)c1ccc(O)cc1` (stereo not drawn) was tested, and the outcome (NIH3T3 [1]) was “inactive” and the outcome (NIH3T3 [2]) was “inactive [at 17.4 µM]”.

For `CCC1=CC2CN(C1)Cc1c([nH]c3ccccc13)[C@@](C(=O)OC)(c1cc3c(cc1OC)N(C)[C@H]1[C@@](O)(C(=O)OC)[C@H](OC(C)=O)[C@]4(CC)C=CCN5CC[C@]31[C@@H]54)C2` (stereo partly drawn), the Potency (HACAT) was “inactive”.

For `CCNC(=O)Nc1ncc(-c2cc(-c3c(C)cc(OC)cc3C)nc(-c3cnccn3)n2)s1`, the Potency (HACAT) was “inactive” and the outcome (HEK293T) was “inactive”.

For `CC(O)/C=C/C1OC(=O)CC1Nc1ccc(C(=O)O)cc1` (stereo not drawn), the outcome (NIH3T3 [1]) was “inactive” and the outcome (NIH3T3 [2]) was “inactive”.

`C[C@@]1(O)[C@H](O)[C@@H](CO)O[C@H]1n1ccc(N)nc1=O` was tested, and the outcome (HEK293T) was “inactive”.

In the case of `O=C(N/N=C/c1ccc(O)c(O)c1)c1cc2ccccc2cc1O`, the outcome (HEK293T) is reported as “inactive [at 17.4 µM]”.

`CS(=O)(=O)NCC1CCC(Nc2nc3c(s2)CCSc2ccccc2-3)CC1` (stereo not drawn) was tested, and the Potency (HACAT) was “inactive”.

With `COc1ccc2[nH]c3c(-c4cccc5ccccc45)nccc3c2c1` the Potency (HACAT) was “inactive”.

In the case of `Cc1cccc(-c2[nH]c(Cc3cccc(C(N)=O)c3)nc2-c2ccc3nccnc3c2)n1`, the Potency (HACAT) is reported as “inactive” and the outcome (HEK293T) is reported as “inactive”.

`Nc1ccccc1N` was tested, and the outcome (MCC-26) was “inactive”.

In the case of `CC1CCN(C(=O)CC#N)CC1N(C)c1ncnc2[nH]ccc12` (stereo not drawn), the outcome (HEK293T) is reported as “inactive”.

For `Cc1ccc(-c2c(C(=O)CF)n(CCCO)c3ncnc(N)c23)cc1`, the outcome (HEK293T) was “inactive”.

With `CCOCc1cc(OC)c(-c2ccc(C[C@H](NC(=O)c3c(F)cccc3F)C(=O)O)cc2)c(OC)c1` the Potency (HACAT) was “inactive”.

In the case of `C[C@@H]1CCC2C(C)(C)[C@H](O)CC[C@]2(C)[C@@]12Cc1c(O)cc3c(c1O2)CN([C@@H](CCC(=O)O)C(=O)O)C3=O` (stereo partly drawn), the Potency (HACAT) is reported as “inactive” and the outcome (HEK293T) is reported as “inactive [at 17.4 µM]”.

For `COC(=O)c1cc(OC)cc(OC)c1C(=O)c1c(OC)cc2c(c1O)C1CCCC(C)(O2)O1` (stereo not drawn), the outcome (NIH3T3 [1]) was “inactive” and the outcome (NIH3T3 [2]) was “inactive [at 17.4 µM]”.

`Cc1nc2ccc(Oc3ccc(F)cc3)cc2c(=O)n1C[C@H]1CCCN(C(C)C)C1` was tested, and the Potency (HACAT) was “inactive”.

In the case of `COc1cc2c3c(cc4ccccc4c3c1O)NC2=O`, the outcome (NIH3T3 [1]) is reported as “inactive” and the outcome (NIH3T3 [2]) is reported as “inactive”.

`CC(=O)O[C@@H]1[C@@H](O)[C@H](O[C@H]2CC[C@]34C[C@]35CC[C@]3(C)[C@@H]([C@@]6(C)CC[C@@H](C(C)(C)O)O6)[C@@H](O)C[C@@]3(C)[C@@H]5C[C@H](O[C@@H]3O[C@H](CO)[C@@H](O)[C@H](O)[C@H]3O)[C@H]4C2(C)C)OC[C@H]1O` was tested, and the Potency (HACAT) was “inactive”.

`O=C(O)[C@H](Cc1ccc(Nc2nccc3ccncc23)cc1)NC1=C(Br)C(=O)C12CCCCC2` was tested, and the Potency (HACAT) was “inactive”.

In the case of `COc1ccc(CCO[C@@H]2CCCC[C@H]2N2CC[C@@H](O)C2)cc1OC`, the outcome (NIH3T3 [1]) is reported as “inactive” and the outcome (NIH3T3 [2]) is reported as “inactive”.

With `Nc1nc2c(ncn2[C@@H]2O[C@@H]3COP(=O)(O)O[C@H]3[C@H]2O)c(=O)[nH]1` the Potency (HACAT) was “inactive”.

With `CNC(=O)c1cc(Oc2ccc3nc(N[C@@H]4CCCC[C@H]4O)sc3c2)ccn1` the Potency (HACAT) was “inactive”.

`C=CC(=O)N1CCN(C(=O)CNc2cc(I)c(Cl)cc2O)CC1` was tested, and the Potency (HACAT) was “inactive”.

With `CC(C)CCC[C@@H](C)[C@H]1CC[C@H]2[C@@H]3CC(=O)[C@H]4C[C@@H](O)CC[C@]4(C)[C@H]3CC[C@]12C` the Potency (HACAT) was “inactive”.

With `COc1ccc(N(C)c2nc(C)nc3ccccc23)cc1` the Potency (HACAT) was “inactive”.
